# High-throughput results deposited in PubChem by several laboratories.
# PRMT1 inh – PRMT1 (human) inhibition, primary screen; recombinant PRMT1, activity-based probe fluorescence polarization; Q99873; 370,000 compounds, 1.3% hits; AID 652257; inhibition, % at 2.79 µM;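 active = inhibition above about 21% made by adding two undisclosed values, limit read from the data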
# ALR inh – inhibitors of human sulfhydryl oxidase ALR | purified ALR, DTT oxidation, H2O2 HRP-luminol luminescence | inhibition, % (concentration not given with the values) | 290,000 compounds, 3.8% hits | AID 485317;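 active = mean replicate inhibition above about 79%, with every replicate also reaching it, limit read from the data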
# Target sequence (P55789 whole entry, looked up): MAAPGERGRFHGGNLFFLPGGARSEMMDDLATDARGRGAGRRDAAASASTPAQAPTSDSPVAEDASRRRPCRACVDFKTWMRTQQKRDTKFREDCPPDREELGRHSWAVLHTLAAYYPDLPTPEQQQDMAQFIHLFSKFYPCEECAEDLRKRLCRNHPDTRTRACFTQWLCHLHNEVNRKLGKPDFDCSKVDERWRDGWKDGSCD
# Rtt109 HAT inh – blocks Candida albicans Rtt109/Vps75 acetyltransferase activity. purified Rtt109/Vps75, ThioGlo CoA-SH fluorescence, 4 h. 330,000 compounds, 0.16% hits. inhibition, % at 34.9 µM. Q5AAJ8. AID 540336;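 active = inhibition of at least 50% in every replicate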
# Target sequence (Q5AAJ8 whole entry, looked up): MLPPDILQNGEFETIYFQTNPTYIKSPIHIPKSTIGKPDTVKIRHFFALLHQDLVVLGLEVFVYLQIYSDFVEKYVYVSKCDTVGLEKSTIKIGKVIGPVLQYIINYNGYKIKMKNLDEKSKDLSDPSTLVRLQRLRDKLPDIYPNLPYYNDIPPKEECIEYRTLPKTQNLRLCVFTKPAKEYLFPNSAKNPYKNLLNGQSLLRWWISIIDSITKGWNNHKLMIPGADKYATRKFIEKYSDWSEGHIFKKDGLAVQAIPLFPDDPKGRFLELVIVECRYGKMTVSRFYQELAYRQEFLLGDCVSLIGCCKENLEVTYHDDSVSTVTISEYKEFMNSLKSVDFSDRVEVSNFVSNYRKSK
# LANA-H2B inh – blocks KSHV LANA binding to histone H2A/H2B; Q9QR71; cell-free LANA-H2A/H2B peptide, fluorescence polarization; inhibition, % (concentration not given with the values); 320,000 compounds, 0.6% hits; in the data active = inhibition mostly above about 10%, no sharp cut-off; inactive = mostly below about 6.7%
# ABHD5-PLIN5 inh – inhibitors of human ABHD5-perilipin-5 interaction. Q00G26+Q8WTS1. AID 602281. inhibition, % at 4 µM. 360,000 compounds, 0.78% hits. Split G. princeps luciferase complementation, luminescence, 4 h;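 active = inhibition above the mean inhibition across every tested compound plus 3 SD, cut at about 22% in these data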
# rCAG RNA binder – binds r(CAG) RNA repeats. r(CAG) RNA repeat, TO-PRO-1 dye displacement fluorescence. inhibition, % at 3 µM. 370,000 compounds, 1.3% hits. AID 651821;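 active = inhibition above the plate cutoff, the mean of all test compounds on that plate plus 3 SD, cut at about 35% in these data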;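 also: higher means more dye released from RNA so lower well fluorescence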
# rCAG bind conf – r(CAG) RNA repeat binding, confirmation; shares compounds with rCAG RNA binder; TO-PRO-1 dye displacement fluorescence; inhibition, % at 3 µM; 4,300 compounds, 70% hits;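 active = inhibition above a per-plate cutoff, the mean inhibition of sample wells plus 3 SD, cut at about 35% in these data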;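 also: loss of TO-PRO-1 fluorescence as compound displaces dye from 1x1 AA loop RNA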
# dCAG dye counter – DNA CAG dye complex inhibition counter-screen; 4,300 compounds, 94% hits; AID 652068; inhibition, % at 3 µM; shares compounds with rCAG RNA binder; d(CAG) DNA oligo TO-PRO-1 dye displacement, fluorescence;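 active = inhibition above its plate's cutoff, the mean test-well inhibition plus 3 SD, cut at about 4.8% in these data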;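 also: hits displace the dye from DNA and so lower well fluorescence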
# Hits are given with their value; . = inactive; / = no result given. Hits are enriched below; roughly 5.9% of the tested compounds scored in any of these assays.
SMILES,PRMT1 inh,ALR inh,Rtt109 HAT inh,LANA-H2B inh,ABHD5-PLIN5 inh,rCAG RNA binder,rCAG bind conf,dCAG dye counter
C=CCCC1CN(CC=C)S(=O)(=O)c2c(F)cccc2O1 (stereo not drawn),.,/,/,/,/,.,/,/
COc1ccc(-c2cc3ccc(OCc4nn[nH]n4)cc3oc2=O)cc1OC,.,.,.,.,.,35,.,4.7
Cc1ccc(NC(=S)NNC(=O)c2ccc(N3CCOCC3)c([N+](=O)[O-])c2)cc1Cl,.,.,.,.,.,79.8,84.0,46.1
O=C(Nc1ccc(S(=O)(=O)Nc2nccs2)cc1)c1ccc(F)c(S(=O)(=O)N2CCOCC2)c1,.,.,.,.,.,45.0,37.2,16.4
CCOc1ccc(N2C(=O)CC(NCc3ccc(S(N)(=O)=O)cc3)C2=O)cc1 (stereo not drawn),.,.,.,.,.,.,/,/
Cc1nn(C2CCS(=O)(=O)C2)c(C)c1CN(C)C(=O)c1ccc(F)cc1 (stereo not drawn),.,/,/,/,.,.,/,/
CN(c1ccc(Cl)cc1)S(=O)(=O)c1nnc(NC(=O)c2ccco2)s1,.,.,.,.,.,39,.,7.4
O=C(Nc1ccccc1F)c1csc(COCCO)n1,.,/,/,/,.,.,/,/
O=C(NCC(c1ccccc1)c1ccccc1)[C@H](Cc1c[nH]c2ccccc12)NC1(C(=O)NC2CCCCC2)CCC1,.,/,/,/,/,/,/,/
COc1cccc(NC(=S)NNC(=O)Cn2nc([N+](=O)[O-])cc2C)c1,.,.,.,.,.,.,/,/
Cc1ccc(NC(=O)CCCC(=O)O)c(Br)c1,.,.,.,.,.,.,/,/
COC(=O)/C(=C\c1cc(OC)c(OC)c(OC)c1)c1nc2ccccc2[nH]1,.,.,.,.,.,.,/,/
CCN1C(=O)CC(N2CCC(C(=O)OC)CC2)C1=O (stereo not drawn),.,.,.,.,.,.,/,/
COC(=O)C[C@H]1CC[C@@H]2[C@H](COc3ccc(NC(=O)c4cccc(F)c4)cc3C(=O)N2C)O1,.,/,/,/,/,.,/,/
COc1ccc(/C=C2\C(=O)ON=C2c2cccc([N+](=O)[O-])c2)cc1,.,.,/,.,/,41,.,6.0
O=C(NCC1CCCO1)c1ccc([N+](=O)[O-])s1 (stereo not drawn),.,.,.,.,.,36,.,.
CN(Cc1ccccc1)C(=O)OCc1cn(Cc2c(F)cccc2F)nn1,.,/,/,/,/,.,/,/
Cc1cc(O)c(-c2cc(C(=O)Nc3ccc(S(=O)(=O)N4CCOCC4)cc3)[nH]n2)cc1C,.,.,.,.,.,41,.,15
Cc1ccc(O)c(CP(=O)(c2ccccc2)c2ccccc2)c1,.,.,.,.,.,.,/,/
O=C(NC1CCCCC1)O[C@H]1CC[C@@]23CCCN2C(=O)CCC[C@H]3C1,.,/,/,/,/,/,/,/
CCN(CC)S(=O)(=O)c1ccc(C(=O)Nc2cc(S(=O)(=O)N3CCOCC3)ccc2O)cc1,.,.,.,.,.,36,.,6.9
CC(C)Oc1ccc(CSc2ncn[nH]2)cc1,.,.,.,.,.,.,/,/
Cc1ccccc1CC1(CO)CCCN(C(=O)c2ccoc2)C1 (stereo not drawn),.,/,/,/,.,.,/,/
CCOc1ccc2nc(SCC(=O)N3CCN(C(=O)c4ccco4)CC3)sc2c1,.,.,.,.,.,.,/,/
Nc1cc2cccnc2cc1Cl,.,/,.,/,.,41,.,.
SMILES,PRMT1 inh,ALR inh,Rtt109 HAT inh,LANA-H2B inh,ABHD5-PLIN5 inh,rCAG RNA binder,rCAG bind conf,dCAG dye counter
O=C1c2ccccc2CC1Sc1nnc(-c2ccncc2)o1 (stereo not drawn),.,/,.,.,.,.,/,/
O=C(Nc1cc(S(=O)(=O)N2CCCCC2)ccc1O)c1ccccc1NS(=O)(=O)c1ccc(F)c(F)c1,.,96,.,.,.,85,88,64
CCN(CC)CCN1C(=O)c2ccccc2NC1c1ccc(N(C)C)cc1 (stereo not drawn),.,.,.,.,.,.,/,/
O=C(CC1C(=O)NCCN1Cc1ccccc1C(F)(F)F)NC1CCCCC1 (stereo not drawn),.,.,.,.,.,.,/,/
CC(C)Cn1c(N)c(C(=O)COC(=O)c2cc(-c3ccco3)nc3ccccc23)c(=O)n(C)c1=O,.,.,.,.,.,41,39,20
O=C(NNC(=S)Nc1ccc(Cl)c(Cl)c1)c1cccc([N+](=O)[O-])c1,.,97.6,/,.,.,78.9,78.9,33.1
CCOC(=O)C1=NOC(C(C)=O)(C(=O)N2CCOCC2)C1 (stereo not drawn),.,/,/,/,/,.,/,/
O=C(CCc1ccccc1-c1ccccc1CCNC(=O)c1ccc(F)c(F)c1)NCc1ccccc1,.,/,/,/,/,.,/,/
CCc1ccc(NC(=S)N(Cc2cccc(Br)c2)CC2CCC(C(=O)O)CC2)cc1 (stereo not drawn),.,/,.,.,.,42,53,18
CCOc1ccc2nc(N(CCN(C)C)C(=O)c3cc4ccccc4cc3OC)sc2c1,/,.,.,.,.,/,/,/
Cc1noc(NS(=O)(=O)c2ccc(NC(=O)C(CC(C)C)N3C(=O)c4ccccc4C3=O)cc2)c1C (stereo not drawn),.,.,.,.,.,63,45,15
O=[N+]([O-])c1cccc(NC(=S)Nc2nc(-c3ccccc3Cl)cs2)c1,.,.,.,.,.,39,36,28
Cc1ccccc1S(=O)(=O)N1[C@@H](c2ccccc2)C(C(=O)O)=CC[C@H]1c1ccc(Cl)cc1,.,.,.,.,.,65,74,36
Cc1ccc(S(=O)(=O)Nc2nc(-c3ccc(F)cc3)cs2)cc1,.,.,.,.,.,62,56,15
O=C(CSc1nnc(-c2ccccc2F)n1C1CCCCC1)Nc1cc(C(=O)O)ccc1Cl,.,.,.,.,.,38.3,.,6.9
N#C/C(=N\Nc1ccc(Cl)cc1)C(=O)c1ccccc1,.,/,.,.,.,59,58,14
Cc1ccccc1C(=O)NNC(=O)C1CCCN(c2ncccn2)C1 (stereo not drawn),.,.,.,.,.,.,/,/
Cc1ccc(-c2cc(C(=O)Nc3ccc(S(=O)(=O)Nc4cc(C)on4)cc3)c3ccccc3n2)c(C)c1,.,.,.,.,.,79,82,53
N#CC1C(=O)NC(=O)C(C#N)C12CCCC(C(F)(F)F)C2 (stereo not drawn),.,/,.,/,.,.,/,/
CCNc1ccc(Br)cc(C(=O)/C=C/c2ccc3c(c2)OCO3)c1=O,38,.,.,.,.,39,36,18
Cc1ccccc1S(=O)(=O)N1C(c2ccc(Cl)c(Cl)c2)CC=C(C(=O)O)C1c1cccc(Br)c1 (stereo not drawn),.,/,/,/,.,86,85,57
Cc1nc(Nc2nc(CSc3ccc(Cl)cc3)cc(=O)[nH]2)nc2ccccc12,.,.,.,.,.,.,/,/
O=C(O)c1ccc(NC2=C/C(=N/S(=O)(=O)c3ccccc3)c3ccccc3C2=O)cc1,.,/,.,/,.,61,38,11
